Laboratory results: PubChem BioAssay AID1740 (National Center for Advancing Translational Sciences (NCATS), 2009)
Inconclusive results are not listed. Calls of active or inactive are those of the source. Calls come from the whole dose curve; as a rule, active = well fitted activation curve with a large enough effect; inconclusive = small, poorly fitted or top-dose-only effect; inactive = no such curve, though single readings can be large or run the other way.

assay: Confirmation Concentration-Response Assay for Enhancers of SMN2 Splice Variant Expression; conditions: HEK293 SMN2-exon7-luciferase splicing reporter, luminescence, 30-36 h; series mostly up to 46.1 µM; activation: at the top concentration
From the text: NIH Chemical Genomics Center [NCGC] NIH Molecular Libraries Probe Production centers Network [MLPCN] MLPCN Grant: R03 MH084179-01 Assay Submitter (PI): Elliot Androphy NCGC Assay Overview: Spinal muscular atrophy (SMA) is caused by insufficient levels of the survival motor neuron protein SMN. The SMN locus on chromosome 5q13 contains two inverted copies of SMN called SMN1 and SMN2 which are 99% identical at the amino acid level. SMN1 is a fully functional protein and SMN2 skips exon 7 90% of the time. Skipping of exon 7 produces non-functional protein product. 10% of the SMN2 protein includes exon 7 and is fully functional. In the SMA disease state, mutations in the SMN1 locus are the cause of the disease state. Because only 10% of SMN2 is of the fully functional form, it is not sufficient to overcome the deficiency produced by the loss of the SMN1 product. A therapy that either increase the amount of SMN2 product made or to increase the inclusion of exon 7 has been proposed for the treatment of SMA. We have designed an assay to identify small molecules that can increase the amount of functional SMN2 product by appending a luciferase reporter gene after the native SMN2 gene, such that inclusion of exon 7 in the expressed product places the luciferase sequence in frame, thus generating functional luciferase enzyme.
NCGC Assay Protocol Summary: This screen utilizes a luciferase reporter gene assay, combining the promoter with the major portion of the native SMN2 cDNA (exons 1 -7, intron 8 , exon 8 fused to luciferase) stably expressed in HEK293 cells. Compounds that increase luciferase signal presumably enhance expression of the functional SMN2 splice variant. Passaging media contained DMEM w/ glutamax (+phenol red) 10% FCS, 1x pen/strep, 200 ug/ml hygro, 1x sodium pyruvate. Assay media contained DMEM w/ glutamax (-phenol red) 10% FCS, 1x pen strep, 1x pyruvate Sequence, Parameter, Value, Description (1) Cells, 5 uL, 2000 cells/well, 1536 TC treated White solid bottom plate (2) Time, 10-12 hours, 37C 5% CO2 (3) Compound, 23 nl, MLSMR Library (4) Control Compound, 23 nL, Sodium butyrate st 4.5mM (final) conc (5) Time, 30-36 hours, 37C 5% CO2 (6) Reagent, 3 ul, One Glo (TM) from Promega (7) Time, 5-15 minutes, Room temp (8) Detector, Viewlux: luminescent read, 60 second integration, high speed 2x binning Keywords: Spinal muscular atrophy, SMA, SMN2, high throughput screening, MLSMR, MLPCN, NIH Roadmap, qHTS and NCGC

activation, inactive:
CCCc1sc(N2CCCC(C(N)=O)C2)nc1-c1ccccc1 (stereo not given) -3.13% [at 22.7 µM], Clc1nc(NCc2ccco2)c2[nH]cnc2n1 -44.5%, O=C(Nc1cccnc1)/C(N=Nc1c(Cl)cccc1Cl)=C(\O)c1ccccc1 -12.1%, COCCCN1C(=O)C(=O)/C(=C(/O)c2ccc3c(c2)CC(C)O3)C1c1cccnc1 (stereo not given) 8.87%, CC(C)(C)n1nnnc1C(c1ccc2ncccc2c1)N1CCSCC1 (stereo not given) -2.06%, COc1nc(-c2ccc(Cl)cc2)nnc1C 7.47% [at 22.7 µM], CN(C)CCCN(C(=O)c1cccs1)c1nc(-c2ccccc2)cs1 -7.7% [at 22.7 µM], O=C(NCCc1cn2ccsc2n1)c1cccs1 1.45%, CC1CN(c2nc(-c3ccc(Br)cc3)nnc2-c2ccccc2)CC(C)N1 (stereo not given) -5.21% [at 9.48 µM], Clc1ccc(-c2nnc(-c3ccccc3)nc2-c2c[nH]c3ccccc23)cc1 -10.1% [at 9.48 µM], Clc1ccc(-c2nnc(-c3ccc(Br)cc3)c(N3CCSCC3)n2)cc1 -10.7% [at 9.48 µM], CCOc1ccc2nc(N3CCC(C(=O)N4CCN(c5ccccn5)CC4)CC3)sc2c1 -40.3% [at 22.7 µM], NC(=O)C1(N2CCCCC2)CCN(c2nc(-c3ccc(Br)cc3)cs2)CC1 -43.5% [at 22.7 µM], FC(F)(F)c1cccc(-c2nnc(-c3ccccc3)c(N3CCOCC3)n2)c1 -5.49% [at 9.48 µM], NC(=O)C1(N2CCCCC2)CCN(c2nc(-c3ccccc3)cs2)CC1 -7.38% [at 22.7 µM], O=C(Nc1nc(-c2ccc3ccccc3c2)cs1)C1CCN(S(=O)(=O)c2cccs2)CC1 -43.5% [at 22.7 µM], c1coc(CNc2ncnc3nc[nH]c23)c1 6.63%, Nc1ccccc1-c1nnn(CC(=O)N2CCCc3ccccc32)n1 -22.5%, CN(Cc1ccccc1)Cc1c(F)cccc1F -9.07%, Nn1c(SCC(=O)NCCC2=CCCCC2)nnc1C1CCCCC1 9.87%, COc1ccc(OC)c(-c2csc(N3CCC(c4ccccc4)CC3)n2)c1 -18.9% [at 22.7 µM], CCC(=O)n1nc(NCc2ccccc2OC)nc1NCc1ccccc1OC -36.1%, OCCCNc1nc(-c2ccc(Br)cc2)nnc1-c1ccc(Cl)cc1 -38.2% [at 22.7 µM], Clc1nc(NCC2CCCO2)c2[nH]cnc2n1 (stereo not given) -10.1%, N#C/C(=C\Nc1ccccc1SC(F)(F)F)c1nc(-c2ccc(Cl)cc2)cs1 -29.8%, Cc1ccc(-c2nnc(-c3ccccc3)c(-c3ccccc3)n2)cc1 5.5% [at 22.7 µM], Cc1ccc(-c2csc(NC(=O)C3CCN(S(=O)(=O)c4cccs4)CC3)n2)cc1 -64.2% [at 22.7 µM], O=C1CCC(C(=O)Nc2cccc3ccccc23)N1 (stereo not given) 13%, O=C(NCCCNCCCNC(=O)c1ccccn1)c1ccccn1 -12%, COc1ccc(-c2csc(N3CCC(C(N)=O)(N4CCCCC4)CC3)n2)cc1 -36.3% [at 22.7 µM], O=S(=O)(NC1CCCc2ccccc21)c1cnc[nH]1 (stereo not given) -0.677%, O=C(NCc1cccs1)C(=O)NCC1OCCCN1S(=O)(=O)c1ccccc1 (stereo not given) 10.3%, Cn1cnc2c(NCc3ccco3)ncnc21 -5.32%, FC(F)(F)c1nnc(-c2ccccc2)nc1Oc1ccccc1 0.177% [at 22.7 µM]

Potency, active:
Cc1oncc1C(=O)Nc1ccc(C(F)(F)F)cc1 7.08 µM, OC[C@H]1O[C@@H](n2cnc3c(Nc4ccccc4)ncnc32)[C@H](O)[C@H]1O 8.91 µM, Cn1c(C(=O)NCc2cccs2)cc2oc3ccccc3c21 2.82 µM, CC(/C=C/C(=O)NO)=C\[C@@H](C)C(=O)c1ccc(N(C)C)cc1 1.12 µM, COc1nc(-c2ccccc2)nnc1-c1ccccc1 2.51 µM, CCOc1c(Cl)cc(C(=O)Nc2ccccc2C(=O)O)cc1Cl 2.82 µM
